Outcome and AC50 data for 18 compounds are collected here from PubChem BioAssay (EPA / NIEHS).

The source made the active and inactive calls. How the source made its calls: active means hit-call score of the fitted dose curve at least 0.9, where 1 is the maximum; inactive means score below 0.9.

Usually AC50 stands for the midpoint of the concentration-response curve, whichever way the signal moves.

The nature of experiment [1]: ATG_PBREM_CIS: Attagene CIS-FACTORIAL HepG2 Assay for human Phenobarbital-responsive Enhancer Module (PBREM) (AID 2282955). As to conditions: HepG2 PBREM cis-reporter, Attagene multiplexed transcription; actives raise or lower the signal. In outline:
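Multiplexed cis-reporter readout in human hepatoma HepG2 cells; PBREM-regulated transcript quantified after 24 h exposure by fluorescent RT-PCR fragment analysis. Signal changes up or down fitted relative to DMSO.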

Experiment [2] concerns the target Paired box protein Pax-6 (Homo sapiens) (UniProt P26367). Kind of experiment: ATG_Pax6_CIS: Attagene CIS-FACTORIAL HepG2 Assay for human Paired Box 6 (PAX6) (AID 2282956). As to conditions: HepG2 CIS-FACTORIAL PAX6 reporter transcription, RNA readout; actives raise or lower the signal. The essentials:
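Transient MRTU transfection of HepG2 → compound exposure 24 h → TriZol RNA, oligo(dT) RT → PCR, 6-FAM primer extension, HpaI cut → capillary electrophoresis; activity fitted both directions against DMSO.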

Experiment [3] can be described thus: ATG_PXRE_CIS: Attagene CIS-FACTORIAL HepG2 Assay for human Pregnane X Receptor Element (PXRE) (AID 2282957). To be noted: HepG2 Attagene CIS-FACTORIAL PXRE reporter, mRNA; actives raise or lower the signal. The essentials: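 Transfect HepG2 with MRTUs (cis promoter elements); dose chemical, incubate 24 h; isolate RNA, RT with oligo(dT), PCR, 6-FAM label, HpaI cut, CE. Gain/loss fit vs DMSO.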

A short description of experiment [4]: ATG_PPRE_CIS: Attagene CIS-FACTORIAL HepG2 Assay for human Peroxisome Proliferator-activated Response Element (PPRE) (AID 2282958). As to conditions: HepG2 PPRE cis-element reporter, Attagene transcription factor profiling; actives raise or lower the signal. The essentials:
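DMSO served as negative control and baseline for bidirectional curve fitting. Signal came from PPRE-regulated reporter mRNA in HepG2 cells, measured 24 h post-dosing by RT-PCR, 6-FAM primer extension and capillary electrophoresis.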

Experiment [5] is described as follows: ATG_RORE_CIS: Attagene CIS-FACTORIAL HepG2 Assay for human RAR-related Orphan Receptor Element (RORE) (AID 2282959). As to conditions: HepG2 Attagene cis-factorial RORE reporter, mRNA; actives raise or lower the signal. In outline:
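Transfect HepG2 with MRTUs; treat 24 h; extract RNA; RT with oligo(dT); PCR with reporter-specific primers; 6-FAM primer extension; HpaI digest 2 h at 37 C; capillary electrophoresis. Fit vs DMSO, bidirectional.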

A short description of experiment [6]: ATG_Sox_CIS: Attagene CIS-FACTORIAL HepG2 Assay for human SRY-box transcription factor (SOX) (AID 2282960). To be noted: HepG2 Attagene cis-factorial SOX reporter, mRNA; actives raise or lower the signal. In outline: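 Fluorescence-labelled cDNA fragments from reporter transcripts, sized by CE, give the signal. Cells: HepG2, transiently transfected with cis-regulated reporter units. Exposure 24 h; DMSO negative control; bidirectional curve fitting.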

The target of experiment [7] is Transcription factor Sp1 (Homo sapiens) (UniProt P08047). Description: ATG_Sp1_CIS: Attagene CIS-FACTORIAL HepG2 Assay for human Specificity Protein 1 (Sp1) (AID 2282961). To be noted: HepG2 Sp1 cis-reporter transcription, actives raise or lower the signal. In outline:
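Chemicals are dosed onto HepG2 cells transfected with multiple cis-promoter reporter constructs, and after 24 h reporter RNA is reverse-transcribed, PCR-amplified and resolved by capillary electrophoresis for fluorescence quantitation; activity is scored up or down against DMSO.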

Experiment [8] is described as follows: ATG_SREBP_CIS: Attagene CIS-FACTORIAL HepG2 Assay for human Sterol Regulatory Element Binding (SREBP) (AID 2282962). As to conditions: HepG2 Attagene cis-factorial SREBP reporter, mRNA; actives raise or lower the signal. The essentials:
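Transfected HepG2 (cis-regulated reporter library, endogenous TFs) → compound 24 h → total RNA → oligo(dT) RT → reporter-specific PCR → FAM primer extension, HpaI cut → CE fluorescence. Fit bidirectional vs DMSO.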

Experiment [9] deals with Signal transducer and activator of transcription 3 (Homo sapiens) (UniProt P40763). Kind of experiment: ATG_STAT3_CIS: Attagene CIS-FACTORIAL HepG2 Assay for human Signal Transducer and Activator of Transcription 3 (STAT3) (AID 2282963). To be noted: HepG2, Attagene cis-factorial STAT3 reporter transcription; actives raise or lower the signal. The essentials:
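Endogenous STAT3-responsive cis-element activity was read in transiently transfected HepG2 cells after 24 h treatment. Reporter transcripts were quantified via RT-PCR and capillary electrophoresis, with DMSO as negative control and bidirectional curve fitting.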

Experiment [10] can be described thus: ATG_TA_CIS: Attagene CIS-FACTORIAL HepG2 Assay for human TA Basal Promoter (AID 2282964). To be noted: HepG2 Attagene CIS-factorial TA basal promoter reporter; actives raise or lower the signal. The essentials: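 Transfected HepG2, 24 h compound exposure; RNA → RT-PCR → FAM primer extension → HpaI cut → CE fluorescence. Gain/loss-of-signal fitted against DMSO negative control. Background-control readout.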

Sequence of Transcription factor Sp1 (Homo sapiens) (P08047 whole entry, looked up): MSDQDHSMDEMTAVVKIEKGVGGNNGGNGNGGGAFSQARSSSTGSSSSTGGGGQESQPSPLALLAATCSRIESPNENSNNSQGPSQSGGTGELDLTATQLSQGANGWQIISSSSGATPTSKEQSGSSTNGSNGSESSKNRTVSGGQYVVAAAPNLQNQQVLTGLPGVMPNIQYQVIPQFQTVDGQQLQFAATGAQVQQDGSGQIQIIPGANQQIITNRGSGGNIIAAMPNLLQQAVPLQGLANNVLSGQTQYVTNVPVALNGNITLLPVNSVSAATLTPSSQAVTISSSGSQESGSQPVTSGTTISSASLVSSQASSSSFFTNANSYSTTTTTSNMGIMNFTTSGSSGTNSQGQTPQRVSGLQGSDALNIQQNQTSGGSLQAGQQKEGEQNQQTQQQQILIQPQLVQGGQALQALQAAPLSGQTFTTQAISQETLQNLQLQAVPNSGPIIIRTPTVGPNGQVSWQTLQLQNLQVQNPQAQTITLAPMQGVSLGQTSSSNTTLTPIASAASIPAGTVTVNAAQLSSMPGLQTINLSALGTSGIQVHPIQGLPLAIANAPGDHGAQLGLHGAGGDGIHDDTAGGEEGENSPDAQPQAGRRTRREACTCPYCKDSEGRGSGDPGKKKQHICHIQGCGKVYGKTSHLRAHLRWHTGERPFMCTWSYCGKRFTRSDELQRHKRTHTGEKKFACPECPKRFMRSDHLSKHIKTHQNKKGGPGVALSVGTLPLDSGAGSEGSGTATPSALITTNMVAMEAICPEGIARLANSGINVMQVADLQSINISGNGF
Sequence of Signal transducer and activator of transcription 3 (Homo sapiens) (P40763 whole entry, looked up): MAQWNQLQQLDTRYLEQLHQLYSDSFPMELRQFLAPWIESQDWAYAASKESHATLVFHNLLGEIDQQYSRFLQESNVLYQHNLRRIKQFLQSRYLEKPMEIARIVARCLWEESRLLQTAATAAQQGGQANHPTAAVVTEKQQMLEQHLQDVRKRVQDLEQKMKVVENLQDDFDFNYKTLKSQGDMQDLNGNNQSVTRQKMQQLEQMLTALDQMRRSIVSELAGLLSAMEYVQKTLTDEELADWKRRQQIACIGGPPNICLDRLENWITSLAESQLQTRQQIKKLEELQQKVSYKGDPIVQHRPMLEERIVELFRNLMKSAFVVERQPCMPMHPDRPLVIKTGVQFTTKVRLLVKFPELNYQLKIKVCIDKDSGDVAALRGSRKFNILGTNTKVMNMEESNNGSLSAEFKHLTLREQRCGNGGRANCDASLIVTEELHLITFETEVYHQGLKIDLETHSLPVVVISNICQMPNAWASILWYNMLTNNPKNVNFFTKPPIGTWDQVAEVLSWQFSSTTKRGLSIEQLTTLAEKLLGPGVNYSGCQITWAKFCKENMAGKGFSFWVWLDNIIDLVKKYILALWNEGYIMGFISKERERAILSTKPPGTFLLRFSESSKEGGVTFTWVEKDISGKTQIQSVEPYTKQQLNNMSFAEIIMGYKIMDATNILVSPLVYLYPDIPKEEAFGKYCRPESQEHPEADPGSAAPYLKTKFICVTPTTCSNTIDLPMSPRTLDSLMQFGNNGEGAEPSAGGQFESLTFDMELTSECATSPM
Sequence of Paired box protein Pax-6 (Homo sapiens) (P26367 whole entry, looked up): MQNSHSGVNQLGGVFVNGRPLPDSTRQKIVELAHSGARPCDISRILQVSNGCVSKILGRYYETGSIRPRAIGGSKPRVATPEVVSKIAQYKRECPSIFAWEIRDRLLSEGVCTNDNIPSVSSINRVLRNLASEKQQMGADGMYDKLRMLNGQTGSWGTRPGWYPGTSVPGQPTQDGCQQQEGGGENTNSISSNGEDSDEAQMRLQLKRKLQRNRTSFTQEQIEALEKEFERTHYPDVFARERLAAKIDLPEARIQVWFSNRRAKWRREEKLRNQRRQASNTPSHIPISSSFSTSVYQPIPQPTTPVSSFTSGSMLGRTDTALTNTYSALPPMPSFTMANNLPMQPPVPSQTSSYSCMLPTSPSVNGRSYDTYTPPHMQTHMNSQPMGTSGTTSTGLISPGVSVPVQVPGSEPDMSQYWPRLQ

Regarding `O=c1n(Cl)c(=O)n(Cl)c(=O)n1Cl`, the outcome in [1], in [2], in experiment [4], in experiment [5], in experiment [6] and in experiment [7] was inactive. Moreover, the call in [8], in experiment [9] and in experiment [10] was inactive. Besides, the AC50 in [3] is 50 µM (active).
With `CS(=O)(=O)c1ccc(C(=O)C2C(=O)CCCC2=O)c([N+](=O)[O-])c1`, the outcome in experiment [1], in experiment [2], in experiment [3], in experiment [4], in [5] and in experiment [6] was inactive. The compound was called inactive in experiment [7], in experiment [8], in [9] and in experiment [10].
Consider `CCCCC(O)(Cn1cncn1)c1ccc(Cl)cc1Cl` (stereo not given), for which the outcome in experiment [1], in [4], in experiment [6], in [7] and in experiment [8] was inactive. Moreover, the concentration at half-maximal activity (AC50) in [2] is 31 µM (active); in experiment [3], 13 µM (active); in experiment [5] it was 24.7 µM (active); in [9], 50 µM (active); in experiment [10], 65 µM (active).
Take `N#Cc1c(Cl)cccc1Cl`: the result in experiment [1], in experiment [2], in experiment [4], in experiment [5], in experiment [6] and in [7] was inactive. The compound was classed as inactive in experiment [8], in experiment [9] and in experiment [10]. Moreover, the AC50 in experiment [3] is 21.6 µM (active).
Consider `Clc1nc(Cl)nc(Nc2ccccc2Cl)n1`, for which the outcome in [1], in experiment [2], in experiment [5], in [6], in [7] and in [8] was inactive. The compound was called inactive in [9] and in [10]. In addition, the concentration at half-maximal activity (AC50) was 39.7 µM (active) in experiment [3] and 18.7 µM (active) in [4].
Turning to `CCOc1cc(C(C)(C)C)ccc1C1COC(c2c(F)cccc2F)=N1` (stereo not given), the result in experiment [1], in experiment [2], in [4], in experiment [5], in experiment [6] and in experiment [7] was inactive. Further, the outcome in [8], in experiment [9] and in [10] was inactive. Moreover, the concentration at half-maximal activity (AC50) in experiment [3] was 0.593 µM (active).
For `CCN(CC)c1nc(C)cc(OP(=S)(OC)OC)n1`, the outcome in experiment [1], in [2], in experiment [6], in experiment [7], in experiment [8] and in [9] was inactive. Besides, in experiment [10], the call was inactive. Further, the half-maximal activity concentration (AC50) was 3.38 µM (active) in [3], 34.1 µM (active) in experiment [4] and 20 µM (active) in experiment [5].
For the compound `CCOc1nc(F)cc2nc(S(=O)(=O)Nc3c(Cl)cccc3Cl)nn12`, the result in experiment [1], in experiment [2], in experiment [4], in [5], in experiment [6] and in experiment [7] was inactive. Further, the result in experiment [8], in [9] and in [10] was inactive. For the same compound, in experiment [3], the AC50 is 10.1 µM (active).
Regarding `CCCC(=NOCC)C1=C(O)CC(CC(C)SCC)CC1=O` (stereo not given), the outcome in experiment [1], in experiment [2], in experiment [4], in experiment [5], in experiment [6] and in experiment [7] was inactive. Besides, the result in experiment [8], in experiment [9] and in [10] was inactive. Besides, the AC50 in experiment [3] is 29.5 µM (active).
As to `CS(=O)(=O)c1cc(C(F)(F)F)ccc1C(=O)c1cnoc1C1CC1`, the outcome in experiment [1], in experiment [2], in experiment [4], in [5], in experiment [6] and in [7] was inactive. Also, the outcome in [8], in [9] and in experiment [10] was inactive. For the same compound, the AC50 in experiment [3] is 40.2 µM (active).
Consider `CN=C=S`, for which the result in [1], in [2], in experiment [3], in experiment [5], in experiment [6] and in experiment [9] was inactive. Further, in [10], the result was inactive. For the same compound, the AC50 was 18.3 µM (active) in experiment [4], 13.3 µM (active) in [7] and 13.1 µM (active) in experiment [8].
With `COP(=S)(OC)Oc1ccc([N+](=O)[O-])c(C)c1`, the result in experiment [1], in experiment [2], in [6], in [7], in experiment [9] and in experiment [10] was inactive. Moreover, the concentration at half-maximal activity (AC50) in [3] is 13.5 µM (active); in experiment [4], 50 µM (active); in [5], 50 µM (active); in experiment [8] it was 14 µM (active).
Consider `COc1cc(OC)nc(NC(=O)NS(=O)(=O)c2ncccc2OCC(F)(F)F)n1`, for which the result in experiment [1], in experiment [2], in experiment [4], in [5], in [6] and in experiment [7] was inactive. The outcome in experiment [8], in [9] and in [10] was inactive. Further, the half-maximal activity concentration (AC50) in [3] is 63 µM (active).
Take `CC(C)(C)C(=O)C(Oc1ccc(Cl)cc1)n1cncn1` (stereo not given): the concentration at half-maximal activity (AC50) in experiment [1] was 19.5 µM (active); in experiment [3], 5.02 µM (active); in experiment [4], 50 µM (active). For the same compound, the call in [2], in experiment [5], in experiment [6], in experiment [7], in experiment [8] and in [9] was inactive. The compound was called inactive in [10].
As to `CCCCC(C#N)(Cn1cncn1)c1ccc(Cl)cc1` (stereo not given), the outcome in experiment [1], in experiment [2], in [4], in experiment [5], in experiment [6] and in experiment [7] was inactive. Besides, the outcome in [9] and in experiment [10] was inactive. Moreover, the AC50 in [3] is 13.8 µM (active); in experiment [8] it was 12.6 µM (active).
Consider `C=CCOC(=O)C(C)(C)OC(=O)c1cc(-n2c(=O)cc(C(F)(F)F)n(C)c2=O)ccc1Cl`, for which the result in experiment [1], in experiment [2], in experiment [4], in [5], in experiment [6] and in [7] was inactive. Moreover, the compound was classed as inactive in experiment [8], in experiment [9] and in experiment [10]. For the same compound, the AC50 in experiment [3] is 1.49 µM (active).
Take `O=C(Nc1ccccc1-c1ccc(Cl)cc1)c1cccnc1Cl`: the half-maximal activity concentration (AC50) is 17.7 µM (active) in experiment [1], 4.77 µM (active) in [3] and 19.8 µM (active) in experiment [7]. The compound was called inactive in [2], in experiment [4], in experiment [5], in [6], in experiment [8] and in experiment [9]. The call in [10] was inactive.
In the case of `CNC(=O)N(C)c1nnc(C(C)(C)C)s1`, the result in experiment [1], in experiment [2], in experiment [4], in experiment [5], in experiment [6] and in [7] was inactive. Also, the compound was called inactive in experiment [8], in [9] and in experiment [10]. Besides, the half-maximal activity concentration (AC50) in experiment [3] was 50 µM (active).
